# Assay results taken from PubChem BioAssay (Tox21).
# “And” between values parts separate entries of the source, which are not always exact repeats. Identical values can stand only once. Records with an inconclusive call do not appear. Values without a mark were called inactive. The source made the active and inactive calls. Calls come from the whole dose curve; as a rule, active = well fitted inhibition curve with a large enough effect in the repeat runs; inconclusive = weak or mixed curves; inactive = no such curve, though single readings can be large or run the other way.
# Test: qHTS assay to identify small molecule antagonists of the thyroid receptor (TR) signaling pathway (AID 743065); note: nearly all actives have a fitted effect of over 55% in size
# Details: GH3.TRE-Luc, T3-stimulated luciferase inhibition, 23.5 h; series mostly up to 70.3 µM; activity, negative = inhibition: at the top concentration
# Text: U.S. Tox21 Program National Center for Advancing Translational Sciences [NCATS] NIH Chemical Genomics Center [NCGC] U.S. Environmental Protection Agency [EPA] National Institutes of Environmental Health Sciences [NIEHS] National Toxicology Program [NTP] U.S. Food and Drug Administration [FDA] Tox21 Assay Overview: Thyroid receptor (TR), a nuclear hormone receptor, plays an important role in development, proliferation, differentiation, metabolism, brain function, and cardiovascular system. […] To profile the Tox21 10K compound library in TR signaling, a cell-based GH3-TRE-Luc assay (GH3.TRE-Luc cell line, developed by the laboratory of Dr. Albertinka J. Murk, Wageningen University) was used to measure the inhibition of TR. GH3 (rat pituitary tumor) cells stably expressing a TR activity sensor consisting of two TR response elements and a luciferase reporter gene.
# Tox21 Assay Protocol Summary: GH3.TRE-Luc cells were dispensed at 1500 cells/4 uL/well into 1536-well white solid bottom plates using a Multidrop Combi dispenser (Thermo Fisher Scientific Inc., Waltham, MA). After the assay plates were incubated at 37 C for 4 hours, 23 nL of library compound or DMSO controls was transferred to the assay plates by a pintool station (Kalypsys, San Diego, CA), followed by addition of 1 ul of T3 (1 nM, final concentration in the wells) to stimulate TR transactivation. The assay plates were incubated at 37 C for 23.5 h, and then 1 uL of CellTiter-Fluor reagent (Promega, Madision, WI) of measuring cytotoxicity was added to each well using a Bioraptr Flying Reagent Dispenser (FRD) workstation (Beckman Coulter, Indianapolis, IN, USA). The plates were incubated at 37 C and 5% CO2 for additional 30 min, and fluorescence intensity was measured by a ViewLux plate reader (PerkinElmer, Shelton, CT). For measuring luciferase reporter gene activity, 4 uL of ONE-Glo Luciferase Assay reagent (Promega) was added to each well using a Bioraptr FRD (Beckman Coulter), followed by 30 min incubation at room temperature. The luminescence intensity of plates was recorded by a ViewLux plate reader (PerkinElmer, Shelton, CT).
# % is set by controls: 0 for no effect and ±100 for the full control effect; potency is the fitted concentration of half-maximal effect.
Structure (SMILES),"activity, negative = inhibition",Potency
CCCC(=O)OC(C(Cl)(Cl)Cl)P(=O)(OC)OC (stereo not given),-19.9%,
CCC(N)Cc1c[nH]c2ccccc12 (stereo not given),0.0399%,
CCCCNC(C)(C)[P+](=O)O,6.39%,
Cc1nnc2n1-c1sc(Br)cc1C(c1ccccc1Cl)=NC2,,26.6 µM (active)
CNC(C)Cc1ccccc1 (stereo not given),-0.406%,
CN1c2ccccc2C(NCCCCCCC(=O)O)c2ccc(Cl)cc2S1(=O)=O (stereo not given),-5.74%,
CN1[C@@H]2CC[C@H]1CC(OC1c3ccccc3CCc3ccccc31)C2 (stereo not given in full),,5.07 µM (active)
O=C1C(I)=CC(=C(c2cc(I)c(O)c(I)c2)c2ccccc2C(=O)O)C=C1I,,29.8 µM (active) and 23.7 µM (active)
Oc1c(Cl)cc(Cl)cc1Cl,0.418%,
CC1(C)[C@H](C=C(Cl)Cl)[C@H]1C(=O)OCc1c(F)c(F)cc(F)c1F,-21.6%,
C=CCC1(C(C)CCC)C(=O)N=C(S)NC1=O (stereo not given),-3.75%,
C[C@H]1[C@H]2Cc3ccc(O)cc3[C@]1(C)CCN2CCc1ccccc1,,27.1 µM (active)
C/C(=C\c1csc(C)n1)[C@@H]1C[C@@H]2O[C@]2(C)CCC[C@H](C)[C@H](O)[C@@H](C)C(=O)C(C)(C)[C@@H](O)CC(=O)O1,,0.0106 µM (active)
CC(C)CCC(=O)O[C@H]1CC[C@H]2[C@@H]3CCC4=CC(=O)CC[C@]4(C)[C@H]3CC[C@]12C,,29.8 µM (active)
CCCCCc1cc(O)c2c(c1)OC(C)(C)[C@@H]1CCC(C)=C[C@@H]21,,16.8 µM (active)
C=CCN1CC[C@]23c4c5ccc(O)c4O[C@H]2[C@@H](O)C=C[C@H]3[C@H]1C5,0.0499%,
C[C@@H](CO)NC(=O)[C@@H]1C=C2c3cccc4[nH]cc(c34)C[C@H]2N(C)C1,11.4%,
NCC[C@H](O)C(=O)N[C@@H]1C[C@H](N)[C@@H](O[C@H]2O[C@H](CN)[C@@H](O)[C@H](O)[C@H]2N)[C@H](O[C@@H]2O[C@H](CO)[C@@H](O)[C@H]2O)[C@H]1O,3.58% [at 32.5 µM],
C[C@@H]1[C@H](O)[C@@H](C)/C=C/C=C/CC/C=C/C=C/C=C/C=C/[C@H](O[C@H]2O[C@@H](C)[C@H](O)[C@@H](N)[C@H]2O)CC2O[C@](O)(C[C@@H](O)[C@H](O)CC[C@@H](O)C[C@@H](O)C[C@@H](O)CC(=O)O[C@H]1C)C[C@H](O)[C@H]2C(=O)O,0.513%,
CC(C)(O)[C@@H]1[C@H]2OC(=O)[C@@H]1[C@]1(O)C[C@H]3O[C@]34C(=O)O[C@H]2[C@]14C,,inactive

Structure (SMILES),"activity, negative = inhibition",Potency
N#CC1(N2CCCCC2)CCCCC1,-0.302%,
CCCCCN(C)CCC(O)(P(=O)(O)O)P(=O)(O)O,9.68%,
O=c1ccc2cc(O[C@@H]3O[C@H](CO)[C@@H](O)[C@H](O)[C@H]3O)c(O)cc2o1,4.65% [at 32.5 µM],
CCCC(C)(COC(N)=O)COC(=O)NC1CC1 (stereo not given),5%,
[S]=[Sb](=[S])[S][Sb](=[S])=[S],6.35%,
CCC1(c2cnc[nH]2)Cc2ccccc2C1,,inactive
COC1=CC=C2[C@H]3Cc4ccc(OC)c5c4[C@@]2(CCN3C)[C@H]1O5,-12.3% [at 32.5 µM],
NCC(O)c1cccc(O)c1 (stereo not given),4.35%,
F/C(COc1ccc2c(c1)[nH]c1ccccc12)=C1/CN2CCC1CC2,,8.41 µM (active)
Cc1nnc2n1-c1sc(CCc3ccc(CC(C)C)cc3)cc1C(c1ccccc1Cl)=NC2C (stereo not given),,11.9 µM (active)
O=[N+]([O-])c1c(Cl)c(Cl)cc(Cl)c1Cl,-19.4%,
OC(c1ccccc1)(c1ccccc1)C1CN2CCC1CC2 (stereo not given),,29.8 µM (active)
CCOC(=O)C(O)(c1ccc(Cl)cc1)c1ccc(Cl)cc1,,4.91 µM (active) and 61.1 µM (active)
C[C@H]1CC[C@]2(NC1)O[C@H]1C[C@H]3[C@@H]4CC[C@H]5C[C@@H](O)CC[C@]5(C)[C@H]4CC[C@]3(C)[C@H]1[C@@H]2C,,26.6 µM (active)
CN(C)CCCCCCN(C)C,3.17% [at 95 µM],
CCC/C=C/C=C/C(=O)O[C@H]1/C(=C/C(=O)OC)C[C@H]2C[C@H]([C@@H](C)O)OC(=O)C[C@H](O)C[C@@H]3C[C@H](OC(C)=O)C(C)(C)[C@](O)(C[C@@H]4C/C(=C/C(=O)OC)C[C@H](/C=C/C(C)(C)[C@]1(O)O2)O4)O3,,9.44 µM (active)
CC(=O)O[C@H]1C[C@H](O[C@H]2[C@@H](O)C[C@H](O[C@H]3[C@@H](O)C[C@H](OC4CC[C@@]5(C)[C@H](CC[C@@H]6[C@@H]5CC[C@]5(C)[C@@H](C7=CC(=O)OC7)CC[C@]65O)C4)O[C@@H]3C)O[C@@H]2C)O[C@H](C)[C@H]1O[C@@H]1O[C@H](CO)[C@@H](O)[C@H](O)[C@H]1O (stereo not given in full),11.6%,
O=C(Nc1ccccc1-c1ccc(Cl)cc1)c1cccnc1Cl,,57.8 µM (active)
O=[N+]([O-])c1ccccc1Cl,5.62% [at 95 µM],
CCC(=O)O[C@@](Cc1ccccc1)(c1ccccc1)[C@@H](C)CN(C)C,-13.3% [at 32.5 µM],
